According to PubChem BioAssay (NCI):
About 83,000 compounds went through this panel and 20% of them were active in at least one assay; those are over-represented in the sample as a whole.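 How to read the values: 0–100, growth inhibition (40 = 60% inhibited); 0, no net growth; -100 to 0, cell death (-40 = 40% of starting cells died; -100 = all dead).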 Active and inactive are the calls of the source. How the source made its calls: active means growth percent below 10; inactive means the rest.

Tests used:
Assay in all cases: NCI-60 one-dose screen, 48 h (100 = growth as untreated, 0 = no growth, -100 = all killed)
Conditions in all cases: 10 µM unless noted
DU-145 prostate = test system: DU-145 prostate
K-562 leukemia = test system: K-562 leukemia
MALME-3M melanoma = test system: MALME-3M melanoma
MDA-MB-231 breast = test system: MDA-MB-231 breast
RXF 393 renal = test system: RXF 393 renal
SF-268 CNS = test system: SF-268 CNS
SF-295 CNS = test system: SF-295 CNS
SF-539 CNS = test system: SF-539 CNS
UACC-257 melanoma = test system: UACC-257 melanoma
M14 melanoma = test system: M14 melanoma
HCT-15 colon = test system: HCT-15 colon
HT29 colon = test system: HT29 colon
SNB-75 CNS = test system: SNB-75 CNS
SNB-19 CNS = test system: SNB-19 CNS
U251 CNS = test system: U251 CNS
PC-3 prostate = test system: PC-3 prostate
SK-MEL-5 melanoma = test system: SK-MEL-5 melanoma
UACC-62 melanoma = test system: UACC-62 melanoma
LOX IMVI melanoma = test system: LOX IMVI melanoma
SK-MEL-28 melanoma = test system: SK-MEL-28 melanoma

Measured: growth

CC(C)C(=O)Nc1n[nH]c2cc(-c3cccc(NS(=O)(=O)C4CC4)c3)ccc12
inactive: DU-145 prostate 85.9% | K-562 leukemia 23.2% | MALME-3M melanoma 66.1% | MDA-MB-231 breast 58.4% | RXF 393 renal 88.9% | SF-268 CNS 76.1% | SF-295 CNS 56.3% | SF-539 CNS 77.8% | UACC-257 melanoma 66.8% | M14 melanoma 55.7% | HCT-15 colon 84.3% | HT29 colon 76.2% | SNB-75 CNS 54.3% | SNB-19 CNS 89.7% | U251 CNS 79.5% | PC-3 prostate 64% | SK-MEL-5 melanoma 24.5% | UACC-62 melanoma 54.4% | LOX IMVI melanoma 64.6% | SK-MEL-28 melanoma 78.4%

C[C@H]1[C@H]2[C@H]3CC[C@@H]4[C@@]5(C)C/C(=C/c6ccco6)C(=O)C(C)(C)[C@@H]5CC[C@@]4(C)[C@]3(C)CC[C@]23CO[C@]1(C)[C@@H](C(=O)/C=C\c1ccco1)C3
inactive: DU-145 prostate 111% | K-562 leukemia 93.4% | MALME-3M melanoma 23.5% | MDA-MB-231 breast 94.9% | RXF 393 renal 98.4% | SF-268 CNS 97.3% | SF-295 CNS 107% | SF-539 CNS 93.8% | UACC-257 melanoma 31.5% | M14 melanoma 60.5% | HCT-15 colon 112% | HT29 colon 105% | SNB-75 CNS 88.2% | SNB-19 CNS 91.8% | U251 CNS 83.4% | PC-3 prostate 79.7% | SK-MEL-5 melanoma 55.7% | UACC-62 melanoma 26% | LOX IMVI melanoma 93.6% | SK-MEL-28 melanoma 43.9%

COc1ccc(-c2cc(-c3ccc(Nc4nc(Nc5ccc(Cl)cc5)nc(Nc5ccc(Cl)cc5)n4)cc3)nc(N)c2C#N)cc1
inactive: DU-145 prostate 37.7% | K-562 leukemia 30.1% | SF-268 CNS 59% | SF-295 CNS 415% | M14 melanoma 24.9% | HCT-15 colon 10.6% | SNB-19 CNS 105% | U251 CNS 10.9% | UACC-62 melanoma 42.4%
active: MALME-3M melanoma -70.3% | MDA-MB-231 breast -30.7% | RXF 393 renal -32.5% | SF-539 CNS -48.7% | UACC-257 melanoma -13.2% | HT29 colon 2.33% | SNB-75 CNS -74.1% | PC-3 prostate 4.49% | SK-MEL-5 melanoma -67.5% | LOX IMVI melanoma -75.1% | SK-MEL-28 melanoma -47.5%

COc1cc(/C=C/C(=O)c2cccc(-n3cc(-c4ccccc4)[nH]c3=O)c2)ccc1O
inactive: DU-145 prostate 81.1% | K-562 leukemia 20.9% | MALME-3M melanoma 90.8% | MDA-MB-231 breast 90.3% | RXF 393 renal 20% | SF-268 CNS 66.5% | SF-295 CNS 65.7% | SF-539 CNS 85.7% | UACC-257 melanoma 68.8% | M14 melanoma 84.7% | HCT-15 colon 22.2% | HT29 colon 44.5% | SNB-75 CNS 46.8% | SNB-19 CNS 90.5% | U251 CNS 16.6% | PC-3 prostate 61.3% | SK-MEL-5 melanoma 68.5% | UACC-62 melanoma 69.8% | LOX IMVI melanoma 18.7% | SK-MEL-28 melanoma 70.2%

COc1ccc(-c2nc(SCCC(C)C)nc(N/N=C\c3cccc(Cl)c3)c2C#N)cc1
active: SNB-75 CNS 4.61%
inactive: DU-145 prostate 85.4% | K-562 leukemia 79.7% | MALME-3M melanoma 111% | MDA-MB-231 breast 53% | RXF 393 renal 87.5% | SF-268 CNS 71.1% | SF-295 CNS 55% | SF-539 CNS 84.3% | UACC-257 melanoma 87.3% | M14 melanoma 101% | HCT-15 colon 82.2% | HT29 colon 83.2% | SNB-19 CNS 76.2% | U251 CNS 29.1% | PC-3 prostate 83.7% | SK-MEL-5 melanoma 96% | UACC-62 melanoma 89.6% | LOX IMVI melanoma 70.9% | SK-MEL-28 melanoma 112%

C=C(C)[C@@H]1CC=C2c3sc(-c4ccc(C)cc4)nc3C[C@@H](C)[C@]2(C)C1
inactive: DU-145 prostate 114% | K-562 leukemia 97% | MALME-3M melanoma 104% | MDA-MB-231 breast 107% | RXF 393 renal 113% | SF-268 CNS 99.7% | SF-295 CNS 104% | SF-539 CNS 102% | UACC-257 melanoma 105% | M14 melanoma 100% | HCT-15 colon 104% | HT29 colon 98.8% | SNB-75 CNS 87.4% | SNB-19 CNS 101% | U251 CNS 97.5% | PC-3 prostate 95.5% | SK-MEL-5 melanoma 101% | UACC-62 melanoma 93.2% | LOX IMVI melanoma 95.3% | SK-MEL-28 melanoma 103%

COc1cc(C(=O)/C=C/c2c(C(F)(F)F)nc3sccn23)cc(OC)c1OC
inactive: DU-145 prostate 10.7% | MALME-3M melanoma 78.6% | MDA-MB-231 breast 29.1% | SF-268 CNS 16.1% | UACC-257 melanoma 13.4% | SNB-75 CNS 29.8% | SNB-19 CNS 20.7% | PC-3 prostate 16.4%
active: K-562 leukemia -16.1% | RXF 393 renal -55.7% | SF-295 CNS -2.07% | SF-539 CNS -59.1% | M14 melanoma -39.2% | HCT-15 colon -62.2% | HT29 colon -11.8% | U251 CNS 4.46% | SK-MEL-5 melanoma 5.95% | UACC-62 melanoma -13.8% | LOX IMVI melanoma -57.9% | SK-MEL-28 melanoma -18.4%

OC(c1cccc(-n2ccc(C(F)(F)F)n2)c1)c1cnccc1NC1CCCCCC1 (stereo not given)
active: DU-145 prostate 2.76% | K-562 leukemia 3.64% | MALME-3M melanoma -79% | MDA-MB-231 breast -76.4% | UACC-257 melanoma -17.8% | M14 melanoma -75.1% | HCT-15 colon -39.2% | HT29 colon -0.162% | U251 CNS -42.6% | LOX IMVI melanoma -91.4% | SK-MEL-28 melanoma -65.3%
inactive: RXF 393 renal 14.2% | SF-268 CNS 64.4% | SF-295 CNS 81.3% | SF-539 CNS 61.3% | SNB-75 CNS 64.4% | SNB-19 CNS 71.1% | PC-3 prostate 41.2% | SK-MEL-5 melanoma 33.8% | UACC-62 melanoma 32.2%

COC(=O)c1c2c(c(C)[n+]([O-])c1C)C(=O)C(NCc1ccc(F)cc1)=CC2=O
active: K-562 leukemia 9.12% | MALME-3M melanoma -95.7% | MDA-MB-231 breast 1.94% | SF-539 CNS 0.757% | UACC-257 melanoma -36.8% | M14 melanoma 2.89% | HT29 colon 7.24% | SNB-19 CNS 3.72% | U251 CNS -13.9% | PC-3 prostate 3.57% | SK-MEL-5 melanoma -47.9% | UACC-62 melanoma -35.5%
inactive: DU-145 prostate 42.5% | RXF 393 renal 56.9% | SF-268 CNS 23% | SF-295 CNS 69.1% | HCT-15 colon 14% | SNB-75 CNS 128% | LOX IMVI melanoma 20.3% | SK-MEL-28 melanoma 72.4%

COc1ccc(N=Nc2ccc(O)c(=O)cc2)cc1
inactive: DU-145 prostate 19.3% | MDA-MB-231 breast 17.5% | RXF 393 renal 29.7% | SF-268 CNS 22.3% | SF-295 CNS 10.2% | M14 melanoma 13% | HCT-15 colon 16.4% | HT29 colon 33.1% | SNB-19 CNS 15.1% | U251 CNS 12.8% | PC-3 prostate 36.6%
active: K-562 leukemia 2.95% | MALME-3M melanoma 9.91% | SF-539 CNS -5.77% | UACC-257 melanoma 7.51% | SNB-75 CNS 8.47% | SK-MEL-5 melanoma -23.3% | UACC-62 melanoma -54% | LOX IMVI melanoma -38.8% | SK-MEL-28 melanoma 5.78%

CC1(C)OC2C(CO[Si](C)(C)C(C)(C)C)OC(n3c(I)c(C#C[Si](C)(C)C)c(=O)[nH]c3=O)C2O1 (stereo not given)
inactive: DU-145 prostate 107% | K-562 leukemia 67.5% | MALME-3M melanoma 109% | MDA-MB-231 breast 98% | SF-268 CNS 108% | SF-295 CNS 140% | SF-539 CNS 105% | UACC-257 melanoma 91.3% | M14 melanoma 106% | HCT-15 colon 93% | SNB-19 CNS 105% | U251 CNS 88.4% | PC-3 prostate 91.4% | SK-MEL-5 melanoma 95.9% | UACC-62 melanoma 92.8% | LOX IMVI melanoma 86.6%
active: RXF 393 renal -32.9% | HT29 colon -32.6% | SNB-75 CNS -71.4% | SK-MEL-28 melanoma -53.9%

O=C(NCCNc1cc(-c2cn(-c3ccccc3)nc2-c2cccc(O)c2)ccn1)Nc1ccccc1
inactive: DU-145 prostate 92.8% | K-562 leukemia 35.4% | MALME-3M melanoma 92.3% | MDA-MB-231 breast 57.1% | RXF 393 renal 89.5% | SF-268 CNS 81.3% | SF-295 CNS 75.8% | SF-539 CNS 89.5% | UACC-257 melanoma 58.7% | M14 melanoma 72.2% | HCT-15 colon 62.7% | HT29 colon 27.3% | SNB-75 CNS 66.2% | SNB-19 CNS 82.4% | U251 CNS 56.4% | PC-3 prostate 45.7% | SK-MEL-5 melanoma 63.9% | UACC-62 melanoma 70% | LOX IMVI melanoma 82.5% | SK-MEL-28 melanoma 103%

CCCCN(CCCC)CC(C)(C)C(O)c1ccc(OC)c2ccccc12 (stereo not given)
inactive: DU-145 prostate 69.2% | K-562 leukemia 31.2% | MALME-3M melanoma 47.3% | MDA-MB-231 breast 70.8% | RXF 393 renal 65% | SF-268 CNS 85.3% | SF-539 CNS 76.9% | UACC-257 melanoma 60.2% | M14 melanoma 37% | HCT-15 colon 59.1% | SNB-75 CNS 101% | SNB-19 CNS 76.3% | U251 CNS 50.3% | PC-3 prostate 29.5% | SK-MEL-5 melanoma 50.7% | UACC-62 melanoma 56.1% | LOX IMVI melanoma 66.6% | SK-MEL-28 melanoma 85%
active: SF-295 CNS -7.15% | HT29 colon 9.09%

COc1ccc(-c2nc3c(N)c(CO)c(C)nc3o2)cc1
inactive: DU-145 prostate 102% | K-562 leukemia 91.5% | MALME-3M melanoma 96.7% | MDA-MB-231 breast 111% | RXF 393 renal 96% | SF-268 CNS 94.9% | SF-295 CNS 99.1% | SF-539 CNS 93.9% | UACC-257 melanoma 101% | M14 melanoma 106% | HCT-15 colon 102% | HT29 colon 97.7% | SNB-75 CNS 98.9% | SNB-19 CNS 111% | U251 CNS 96.5% | PC-3 prostate 103% | SK-MEL-5 melanoma 95.3% | UACC-62 melanoma 97.7% | LOX IMVI melanoma 93.5% | SK-MEL-28 melanoma 106%

NC(=S)Nc1cccc(O)c1
inactive: DU-145 prostate 121% | K-562 leukemia 106% | MALME-3M melanoma 102% | MDA-MB-231 breast 96.7% | RXF 393 renal 120% | SF-268 CNS 109% | SF-295 CNS 100% | SF-539 CNS 95.8% | UACC-257 melanoma 92.9% | M14 melanoma 98.4% | HCT-15 colon 88.3% | HT29 colon 103% | SNB-75 CNS 83.8% | SNB-19 CNS 99.3% | U251 CNS 95.5% | PC-3 prostate 105% | SK-MEL-5 melanoma 106% | UACC-62 melanoma 90.5% | LOX IMVI melanoma 87.8% | SK-MEL-28 melanoma 110%
